In PubChem BioAssay AID1852 (Sanford-Burnham Center for Chemical Genomics, 2009) one finds inhibition data, which are given here for 88 compounds.

The structures appear in SMILES notation. Hit rate of the full screen: of about 2,500 compounds, about 1,100 (44%) were called active. The set was probably picked from earlier hits. This is one part of the list. Unmarked numbers belong to inactive results.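 How the source made its calls: active means inhibition above 50% at 4 µM in the single-point screen; inactive means inhibition of 50% or less.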

The nature of this assay: blockers of TNF-a NF-kB luciferase induction – cell-based, HEK293T NF-kB-Luc, luminescence, selectivity assay for NOD1/NOD2 signaling inhibitor project, primary screen (AID 1852). The settings on record: TNF-a induced, 14 h, at 4 µM, active compounds read high.
As usually defined, the inhibition is the change of the read-out against control, counted positive when it falls. For `O=C(Nc1nnc(-c2ccc(F)cc2)o1)c1cc(Cl)sc1Cl`, the inhibition was 96.6% (active).
To `COc1ccc(CNc2ncnc3sccc23)cc1OC` belongs 50.2% (active); to `COc1cc([N+](=O)[O-])cc(/C=C2/SC(=S)N(Cc3ccccc3)C2=O)c1O`, 81.1% (active).
To `C=CCn1c(C)c(/C=C/c2cc[n+](C)cc2)c2ccccc21` belongs 12%; to `CCn1nc(C)c(C(=O)Nc2cc(Oc3cc(C)cc(C)c3)cc([N+](=O)[O-])c2)c1C`, 24.6%; to `CCc1oc2ccccc2c1C(=O)c1cc(Br)c(O)c(Br)c1`, 71.9% (active).
With `O=[N+]([O-])c1ccc(NC(=S)NCCc2ccc(F)cc2)cc1`, the inhibition is 18.3%.
To `O=[N+]([O-])c1ccc(N/N=C/c2sc(N3CCOCC3)nc2-c2ccccc2)c(S(=O)(=O)Nc2ccccc2Cl)c1` belongs 88.5% (active); to `Cc1ccc(S(=O)(=O)c2c(C(=O)c3ccccc3)cnc3cc4c(cc23)OCCO4)cc1`, 1.5%.
To `C=C(C(=O)c1ccccc1)C(C)CC(=O)c1ccccc1` (stereo not drawn) belongs -8.9%.
To `O=C(CN1CCN(c2ccccn2)CC1)Nc1cccc(Br)c1` belongs 13.8%.
As to `CCOc1ccc2[nH]c3c(NCCc4ccc(OC)c(OC)c4)ncnc3c2c1`, the inhibition is 39.1%.
To `COc1cc(/C=C2/C(=O)NN(c3cccc(Cl)c3)C2=O)cc(Br)c1O` belongs 0.8%; to `COC(=O)c1scc(C#N)c1N/N=C(\C#N)S(=O)(=O)c1ccc(Cl)cc1`, -8.6%; to `Cc1ccc(S(=O)(=O)N2C(=O)/C(=C3\SC(=S)NC3=O)c3ccccc32)cc1`, 82.3% (active).
To `CCOc1ccc(NC(=O)c2ccc(CN3CCc4ccccc4C3)cc2)cc1` belongs 3%; to `Cc1cccc(N(Cc2cc(=O)[nH]c3ccccc23)C(=O)CCl)c1`, 78.4% (active); to `CC1=C(C(=O)OCc2ccc3c(c2)OCO3)C(c2ccc(F)cc2)NC(=O)N1` (stereo not drawn), 104% (active).
To `O=C(Nc1ccc(S(=O)(=O)N2CCOCC2)cc1)c1cc(-c2cc(Cl)ccc2O)n[nH]1` belongs -2.1%.
In the case of `COc1ccc(-c2cc(C(F)(F)F)nc(S(C)(=O)=O)n2)cc1OC`, the inhibition is 89.3% (active).
To `CCC(=O)N1CCN(c2ccc(NC(=O)c3cc4ccccc4o3)cc2Cl)CC1` belongs 101% (active); to `c1ccc(CNc2ncnc3scc(-c4cccs4)c23)nc1`, 57.5% (active).
To `Cc1ccc2oc(/N=C(\N)NC(=O)C(C)(C)C)nc2c1` belongs 40.4%; to `O=C(NCCc1ccccc1)C(c1cccs1)N(C(=O)CCl)c1ccc(Cl)cc1` (stereo not drawn), 24.6%; to `COc1ccc(Nc2nc(NCC3CCCO3)c3ccccc3n2)c(OC)c1` (stereo not drawn), 31.4%.
To `O=[N+]([O-])c1cc([N+](=O)[O-])c2oc(-c3ccccc3)c(Br)c2c1O` belongs 66% (active); to `O=C(NCc1cccnc1)/C(=C/c1ccc(-c2cccc(Cl)c2)o1)S(=O)(=O)c1ccccc1`, 99.5% (active); to `O=C(c1ccc2c(c1)CCN2S(=O)(=O)c1ccccc1)N1CCN(c2ccc(F)cc2)CC1`, 65.3% (active).
On to `O=C(Cn1ncc(Cl)c(Cl)c1=O)c1ccc(Cl)cc1`, for which the inhibition was 75.4% (active).
In the case of `COc1ccc(NC(=S)N2CCN(C/C=C/c3ccccc3)CC2)c(OC)c1`, the inhibition is 57.8% (active).
To `CC(C)c1ccc(-c2nnn(CCC(=O)O)n2)cc1` belongs 49.4%.
As to `CC1C/C(=C/c2ccncc2)C(=O)/C(=C/c2ccncc2)C1` (stereo not drawn), the inhibition is 106% (active).
To `C[C@@H]1C[C@@H]2O[C@H]2/C=C\C=C\C(=O)Cc2c(Cl)c(O)cc(O)c2C(=O)O1` belongs 96.5% (active); to `Cc1ccc2oc(Nc3nc(-c4ccccc4)cc(=O)[nH]3)nc2c1`, 93% (active).
To `Cc1nc2c(-c3ccc(F)cc3)cnn2c(N)c1-c1ccccc1` belongs -226%; to `O=[N+]([O-])c1cc(S(=O)(=O)Nc2cccc(C(F)(F)F)c2)ccc1-n1nnc2ccccc21`, 68.7% (active); to `C=CC[n+]1c(-c2ccc(Cl)cc2Cl)csc1Nc1c(C)n(C)n(-c2ccccc2)c1=O`, 28.9%.
To `O=[N+]([O-])c1ccc(O)c(/C=N/NC(=S)Nc2ccc(Cl)cc2Cl)c1` belongs 105% (active).
Regarding `Cc1ccc(C2=NN(C(=O)CCl)C(c3cccs3)C2)o1` (stereo not drawn), the inhibition is 43.6%.
As for `COc1cc(S(=O)(=O)n2cnc(C)c2)ccc1Br`, the inhibition is -6%.
To `Cc1nn(-c2ccccc2)c2nc(C(Cl)(Cl)Cl)[nH]c(=O)c12` belongs 23.6%; to `COc1ccc(C)cc1NC(=O)c1ccccc1NS(=O)(=O)c1ccc(Cl)s1`, 87.9% (active); to `CCN(c1ccccc1)S(=O)(=O)c1ccc(NC(=O)c2nc(S(C)(=O)=O)ncc2Cl)cc1`, 30%.
For the compound `CCOc1cc(C)c(Cl)cc1S(=O)(=O)n1nnc2ccccc21`, the inhibition is 63.8% (active).
In the case of `O=C(O)COc1ccc(-c2nccc(-c3ccccn3)n2)cc1`, the inhibition was 43.3%.
To `CCc1cccc(NS(=O)(=O)c2csc(C(N)=O)c2)c1` belongs 23.5%; to `COc1ccc(S(=O)(=O)Nc2cc(SCC(=O)O)c(O)c3ccccc23)cc1`, 98.3% (active).
To `Oc1c(CN2CCc3ccccc3C2)cc(Cl)c2cccnc12` belongs 101% (active); to `O=c1nc(/C=C/c2cc([N+](=O)[O-])ccc2Cl)cc(C(F)(F)F)[nH]1`, -16.6%.
For the compound `O=C(O)CCn1cc(/C=C\C(=O)c2ccc(Cl)cc2)c(-c2cccc(Br)c2)n1`, the inhibition is 77.2% (active).
To `CCOC(=O)C(=Cc1ccc(-n2cncn2)cc1)C(=O)OCC` belongs 27%.
To `Cc1[nH]n(-c2ccccc2)c(=O)c1/C=N/NC(=O)c1cccc([N+](=O)[O-])c1` belongs 76.8% (active); to `COc1ccc(-c2nnc(NC(=O)c3ccc(S(=O)(=O)N4CCc5ccccc5C4)cc3)o2)cc1`, 34.1%.
Regarding `Cc1cccnc1Nc1nc(-c2ccccn2)cs1`, the inhibition is 104% (active).
To `Cc1sc2ncnc(N3CCN(S(=O)(=O)c4ccc(F)cc4)CC3)c2c1C` belongs 15%; to `O=C(Nc1c(Cl)ccc2nsnc12)c1ccc([N+](=O)[O-])o1`, 16%.
`Cc1ccnc(NC(=O)Cc2ccc(-c3ccccc3)cc2)c1`: the inhibition is 48.8%.
To `COCCn1c(C)cc(C(=O)COC(=O)c2cccc(O)c2)c1C` belongs 81.1% (active).
On to `O=C(N/N=C/c1ccccn1)c1ccc(Cl)c(Cl)c1`, for which the inhibition is 101% (active).
To `Cc1[nH]c(=O)c(C(=O)/C=C/c2ccccc2)c2c1CCCC2` belongs 92% (active); to `Cc1c(/C=N/NC(=O)c2ccccc2O)c2ccccn2c1C(=O)c1ccc(F)cc1`, 21.3%.
Turning to `C[C@@H](C(=O)Nc1ccc2ccccc2c1)[C@@H]1C[C@@]1(C)[C@@H](NC(=O)c1cccnc1)c1ccccc1`, the inhibition was 11%.
To `CC1CCC/C=C/C(=O)c2c(O)cc(O)cc2CC(=O)O1` (stereo not drawn) belongs 74.9% (active); to `Cc1ccc(S(=O)(=O)CC#CCOC(=O)c2ccc([N+](=O)[O-])cc2)cc1`, 91.4% (active); to `Cc1nc(Sc2nnnn2C)c2c3c(sc2n1)CCC3`, 25.5%.
To `N=C1SC(c2ccccc2)C(=O)N1c1ncc(Cc2ccccc2)s1` (stereo not drawn) belongs 107% (active); to `Cc1ccc(S(=O)(=O)n2c(N)nc3ccccc32)cc1`, -1.7%.
To `Cc1cc(OCC(=O)Nc2ccncc2)cc(C)c1Cl` belongs 41%; to `O=C(N/N=C1/C(=O)c2cccc3cccc1c23)c1ccc(Cl)cc1`, 81% (active).
In the case of `O=C(N/N=C/c1ccccc1O)c1cccc2ccccc12`, the inhibition is 99.3% (active).
To `COCC(C)n1c(C)cc(C(=O)COc2ccc(C)nc2[N+](=O)[O-])c1C` (stereo not drawn) belongs 41%; to `COc1ccccc1N(C)S(=O)(=O)c1ccc(C(=O)Nc2ccc(N3CCOCC3)cc2)cc1`, 35.4%; to `CCc1ccc(CN(C)C(=O)CCc2nc3ccccc3n(-c3ccc(OC)cc3)c2=O)cc1`, 41.1%.
To `Cc1nc2ccc(NC(=O)c3cccc(S(=O)(=O)N(C)c4ccccc4)c3)cc2s1` belongs 53.4% (active).
To `N#CC(c1ccccc1)c1ccc2c(C(F)(F)F)cc(C(F)(F)F)nc2n1` (stereo not drawn) belongs 20.4%.
As to `COC(=O)C1CCN(C(=O)C2CCN(C(=O)[C@@H](NS(=O)(=O)c3ccc(C)cc3)C(C)C)CC2)CC1`, the inhibition was 15.9%.
Turning to `C/C(=N\NC(=O)c1cc2ccccc2cc1O)c1ccccn1`, the inhibition is -5.1%.
To `Cc1ccc(-n2nc3c(=O)n(C(C)C(=O)NCCCc4ccccc4)nc(C)c3c2C)cc1` (stereo not drawn) belongs 53.9% (active).
To `CC1Cc2ccccc2N1C(=S)NC(=O)c1cccc(Br)c1` (stereo not drawn) belongs 103% (active); to `COc1ccc(NC(=O)CN(C)C(=O)c2ccccc2OC)cc1`, -11.8%.
To `O=C(Nc1ccncc1)c1c(F)cccc1F` belongs 59.3% (active); to `COc1nc(Nc2nc3ccccc3c(=O)[nH]2)nc2ccc(C)cc12`, 67.4% (active); to `COc1ccc(CC(=O)N(Cc2ccccc2)c2ccccc2)cc1S(=O)(=O)N1CCOCC1`, 13.5%.
As to `Cc1nonc1C(=O)N/N=C/c1ccc([N+](=O)[O-])o1`, the inhibition was 46%.
To `O=C(CCN1C(=O)c2ccc([N+](=O)[O-])cc2C1=O)Nc1ccc(O)cc1C(=O)O` belongs -3.9%; to `Cc1cc(=O)n(C)c(=O)n1CCCCOc1ccc([N+](=O)[O-])cc1`, 24.7%; to `N#CC(C#N)=C(Nc1ccc(F)cc1)SCc1cccc(Br)c1`, 54.7% (active).
To `O=C(Nc1ccc(F)cc1)Nc1ccc(N2CCCC2)c(S(=O)(=O)Nc2ccccc2Cl)c1` belongs 35.1%.
